Screens (PubChem)
Shown are actives, neighbours in structure and some others; about 2.6% of the full set was active somewhere.
TWEAK Fn14 block: TWEAK-Fn14 signaling inhibition | TWEAK-stimulated Fn14 reporter cells, luciferase luminescence, 8 h | hit rate 2% among 360,000 | inhibition, % at 10 µM; in the data active = inhibition above about 50%
HSP90 inh: blocks HSP90-mediated luciferase refolding in reticulocyte lysate; hit rate 0.91% among 290,000; Rabbit reticulocyte lysate, luciferase refolding luminescence, 3 h; inhibition, % at 5.6 µM;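 active = inhibition above the screen-wide mean plus 3 SD, computed separately per campaign, cut at about 16% in these data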;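 note: 0% = DMSO wells and 100% = 60 µM geldanamycin wells; inhibitors lower the luminescence because luciferase stays unfolded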
EBV LMP1 NFkB: reduces LMP1-driven NF-kappaB luciferase signal. LMP1-induced NF-kappaB luciferase reporter cells, luminescence. inhibition, % at 12.5 µM. hit rate 0.69% among 350,000; in the data active = inhibition above about 41%; inconclusive = no clear call, values can overlap the other calls;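 note: 0% = neutral control wells and 100% = reference inhibitor control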
LGR2 antag: inhibitors of bursicon-induced Drosophila LGR2 receptor cAMP signaling. inhibition, % at 9.99 µM. hit rate 0.35% among 380,000. HEK293 LGR2, CRE-luciferase, bursicon-stimulated, 4 h. AID 720647;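 active = drop in luminescence signal, shown as inhibition above about 50% in the replicate tests, limit read from the data, passing the limit was not always enough; inconclusive = probably only some replicates passing the limit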;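 note: agonist challenge used bursicon conditioned medium at about half maximal strength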
TROY NFkB inh: blocks TROY-dependent signaling in reporter cells | Q293 LMP1-TROYcd NF-kB luciferase reporter, 4 h | inhibition, % at 10 µM | hit rate 0.98% among 360,000;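 active = compounds whose plate-normalised and pattern-corrected inhibition of the luciferase reporter signal at the single screening dose is 50% or more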
aDG glyco act: alpha-DG glycosylation activation. hit rate 0.22% among 360,000. activation, % at 10 µM. Pro5-aDG cells, alpha-DG glycosylation AlphaScreen (IIH6); 0% Pro5, 100% B10-LARGE cell signal. AID 624168;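 active = activation of at least 8% versus controls, or a plate z-score of at least 8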;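 note: Pro5 are CHO cells carrying HIG-tagged alpha-DG that lacks glycosylation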
* hit, by the source's call; ? = inconclusive; · = not tested or not shown.

SMILES | TWEAK Fn14 block | HSP90 inh | EBV LMP1 NFkB | LGR2 antag | TROY NFkB inh | aDG glyco act
C[C@@H]1CCCCO[C@H](CN(C)C(=O)Cc2ccccc2)[C@H](C)CN([C@H](C)CO)C(=O)c2cc(NC(=O)c3ccncc3)ccc2O1 | · | · | · | 21 | · | ·
CCC(=O)Nc1ccc(Cl)c(-c2nc3ncccc3o2)c1 | -8 | 4 | 4 | -1 | 10 | 0
O=C(C1CCCC1)N1C[C@H]2[C@@H](c3ccccc31)[C@@H](CO)N2C(=O)c1ccccc1F | · | · | · | -18 | · | ·
Cc1ccc(S(=O)(=O)N(C)C[C@@H]2Oc3ccc(NS(=O)(=O)c4cccs4)cc3C(=O)N([C@H](C)CO)C[C@@H]2C)cc1 | · | · | · | 5 | · | ·
C[C@H](CO)N1C[C@H](C)[C@@H](CN(C)C(=O)Nc2ccccc2)Oc2c(NC(=O)C3CC3)cccc2C1=O | · | · | · | -2 | · | ·
O=c1[nH]c(-c2ccccc2)cnc1-c1ccccc1 | 73* | · | · | -23 | -21 | 0
C[C@H]1CN([C@@H](C)CO)C(=O)c2cccc(NS(=O)(=O)c3cccs3)c2O[C@H]1CN(C)Cc1ccc(Cl)c(Cl)c1 | · | · | · | -7 | · | ·
O=C(COC(=O)CCN1C(=O)/C(=C\C=C\c2ccccc2)SC1=S)Nc1cc(F)ccc1F | 55* | -1 | 18 | 0 | 25 | 0
Oc1ccccc1C1=Nc2ncnn2C(c2ccc(F)cc2)C1 (stereo not drawn) | 5 | · | 62* | · | 15 | 0
O=C(N/N=C/c1cccs1)c1ccccn1 | 5 | 4 | -9 | -18 | -23 | 0
Cc1noc(/C=C/c2ccccn2)c1[N+](=O)[O-] | 56* | 0 | 23 | 34 | 23 | 0
COc1cccc(-c2nnc(SC(C(=O)c3c[nH]c4ccccc34)c3ccccc3)n2C)c1 (stereo not drawn) | 51* | 1 | 8 | 5 | 25 | 1
COC(=O)c1ccc(NC(=O)c2ccc3nccnc3c2)cc1 | -21 | 0 | 19 | -43 | -1 | 0
CO[C@@H]1CN(C)C(=O)c2cc(NC(=O)C3CC3)ccc2OC[C@H](C)N(CC2CCOCC2)C[C@@H]1C | · | · | · | 11 | · | ·
C[C@H](CO)N1C[C@H](C)[C@H](CN(C)S(=O)(=O)c2cn(C)cn2)Oc2ccc(NC(=O)Nc3ccc4c(c3)OCO4)cc2C1=O | · | · | · | 3 | · | ·
N=C1C(c2nc(-c3ccc(F)cc3)cs2)=C(O)CN1Cc1ccc(Cl)cc1 | 106* | 3 | -18 | · | 3 | 0
C[C@@H]1CN([C@H](C)CO)C(=O)c2cccc(NC(=O)Nc3ccc(C(F)(F)F)cc3)c2O[C@@H]1CN(C)C(=O)Nc1ccc(F)cc1 | · | · | · | 16 | · | ·
CC(=O)OCCCCON1C(=O)c2ccccc2C1=O | -4 | 7 | -1 | · | 5 | 0
O=C1CN(S(=O)(=O)c2cccc(F)c2)C[C@@H]2[C@@H](c3ccc(-c4ccc(F)cc4)cc3)[C@@H](CO)N12 | · | · | · | 5 | · | ·
O=C(NC1CCCCC1)c1n[nH]c2c1CCCCC2 | 99* | · | 54* | 91* | 83* | 0
CCc1nc(Sc2nnnn2-c2ccccc2)c2c3c(sc2n1)CCCC3 | 93* | -5 | 13 | 55* | 55* | 1
CC(=O)N1CCN(c2ccc(NC(=O)c3ccc(C(C)(C)C)cc3)cc2)CC1 | 20 | 1 | 3 | -11 | 52* | 0
O=C(c1ccncc1)N1CC2(C1)[C@@H](c1ccccc1)[C@@H](CO)N2C(=O)c1ccncc1 | · | · | · | 1 | · | ·
Oc1cccc(-c2nc3c4c(ncn3n2)-c2ccccc2CC42CCCC2)c1 | 71* | -1 | 15 | ? | 41 | 0
CC(C)Nc1nc(NCc2ccccc2)c2sccc2n1 | 3 | · | · | · | 57* | 0
SMILES | TWEAK Fn14 block | HSP90 inh | EBV LMP1 NFkB | LGR2 antag | TROY NFkB inh | aDG glyco act
Cc1ccc(-c2cnc(-c3ccncc3)o2)cc1 | -16 | -1 | -15 | · | -39 | 0
C[C@H]1CN([C@@H](C)CO)C(=O)c2cccc(NC(=O)C3CCCCC3)c2O[C@H]1CN(C)C(=O)Nc1ccc(C(F)(F)F)cc1 | · | · | · | 5 | · | ·
COC(=O)c1nc(NNC(=O)c2ccccc2)sc1-c1ccccc1 | 82* | 4 | -4 | -11 | -6 | 0
Cc1ccc(S(=O)(=O)N2C[C@H](O)COC[C@@H]3O[C@@H](CC(=O)NCc4ccc5c(c4)OCO5)CC[C@H]32)cc1 | · | · | · | 0 | · | ·
Cc1ccc(S(=O)(=O)N(C)C[C@@H]2OCCCC[C@@H](C)Oc3ccc(NC(=O)CCCN(C)C)cc3C(=O)N([C@@H](C)CO)C[C@H]2C)cc1 | · | · | · | -13 | · | ·
O=C(Nc1cccc(Cl)c1)c1ccc2c(=O)n3c(nc2c1)CCCCC3 | 41 | 2 | -23 | · | 53* | 1
Cc1ccc(/C=C/c2nc3ccccc3c(=O)[nH]2)cc1 | 75* | 14 | 45* | 84* | 52* | 0
CC(C)NC(=O)N(C)C[C@@H]1OCCCC[C@@H](C)Oc2ccc(NS(=O)(=O)c3ccccc3)cc2C(=O)N([C@@H](C)CO)C[C@H]1C | · | · | · | 1 | · | ·
O=C(NCc1ccc2c(c1)OCO2)c1cccc(F)c1 | 82* | 5 | 8 | · | · | 0
COc1ccc(/C=N/Nc2ncnc3sc(C)c(C)c23)cc1 | 5 | -2 | -18 | -10 | 10 | 0
C[C@@H]1CCCCO[C@@H](CN(C)C(=O)CCCN(C)C)[C@H](C)CN([C@H](C)CO)C(=O)c2cc(NC(=O)Nc3ccc(C(F)(F)F)cc3)ccc2O1 | · | · | · | -15 | · | ·
COc1ccc2c(c1)C(C)=CC(C)(C)N2S(=O)(=O)c1ccc(C)cc1 | 27 | 0 | 3 | 5 | -2 | -1
O=C(Nc1nnc(COc2ccccc2F)s1)Nc1ccccc1F | -25 | 6 | -1 | · | 41 | 0
Cc1ccc(/C=N\NC(=O)c2csnn2)cc1 | 50* | 3 | -9 | · | 9 | 0
C/C(=N\Nc1ncc(Cl)cc1Cl)c1ccc(OC(F)F)cc1 | -32 | 3 | -22 | -34 | 2 | 0
O=C(c1ccccc1)n1c(=S)nc2ccccn21 | 82* | · | 22 | · | 60* | 0
CC(C)(C)C(=O)NC(c1ccccc1)c1c(O)ccc2ccccc12 (stereo not drawn) | 16 | 0 | -14 | 9 | 16 | 0
CC(C)=CCc1c(O)ccc2c1OC(c1ccc(O)c(O)c1)CC2=O (stereo not drawn) | 75* | 1 | -8 | -21 | 42 | 0
CC(C)(C)c1ccc(-c2noc(CCC(=O)NCC3CCCO3)n2)cc1 (stereo not drawn) | 26 | 12 | 42* | 6 | -4 | 0
CCCC(=O)Nc1ccc2c(c1)C(=O)N(C)[C@@H]1CC[C@H](CC(=O)NCCCN(C)C)O[C@@H]1CO2 | · | · | · | 4 | · | ·
C[C@H](O)C#Cc1cnc2c(c1)C(=O)N([C@@H](C)CO)C[C@H](C)[C@@H](CN(C)C(=O)c1ccc(F)cc1)O2 | · | · | · | -23 | · | ·
Cc1ccc(O)c(-c2[nH]ncc2C(=O)c2ccc(Br)cc2)c1 | 16 | 5 | 1 | -5 | 65* | 0
CN1CCN(CCCNC(=O)c2ccc3c(c2)N(Cc2ccc(F)cc2)CCS3)CC1 | 15 | -3 | 67* | 9 | 0 | 0
Cc1ccc(-c2nn3c(C)nnc3c3ccccc23)cc1S(=O)(=O)NC(C)c1ccccc1 (stereo not drawn) | 58* | -1 | 4 | · | -8 | -1
COCCn1c(C)cc(C2=NNC(=Nc3ccc(Cl)cc3Cl)SC2)c1C | 8 | 9 | 15 | · | -10 | 0
